Several values for one entry are separate records, joined by “and”; a condition that tells them apart may be missing. Identical values can stand only once. Out of some 5,500 compounds screened, about 2,000 (36%) were called active. Roughly 18% stayed inconclusive and do not appear here. Cut-off read from the data, not from the text of the source: active = normalized growth mostly below about 0.91 (no sharp cut-off); inconclusive = no clear call, values can overlap the other calls; inactive = mostly above about 0.92. The list shows a part of the results.
Assay: chemical genetic growth profiling, strain panel (AID 1159580);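 note: tested at 20 µM; growth read once vehicle control cultures reached saturation at 30 °C; 1 = growth at the plate median or of vehicle wells; lower values mean less growth of the strain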
Conditions: S. cerevisiae deletion strains, growth OD

Measured: normalized growth

CCCC(C)(COC(N)=O)COC(=O)NC(C)C (stereo unspecified)
inactive: locus YAL021C, strain ccr4, active compounds read low 1 | locus YAL026C, strain drs2, active compounds read low 0.99 | locus YAL030W, strain snc1, active compounds read low 0.98 | locus YAL040C, strain CLN3, active compounds read low 0.989 | locus YBL061C, strain skt5, active compounds read low 1 | locus YBR009C, strain hhf1, active compounds read low 0.983 | locus YBR021W, strain FUR4, active compounds read low 0.991 | locus YBR023C, strain chs3, active compounds read low 1.01 | locus YBR171W, strain sec66, active compounds read low 1 | locus YBR229C, strain ROT2, active compounds read low 0.954 | locus YBR231C, strain swc5, active compounds read low 1.01 | locus YBR279W, strain paf1, active compounds read low 1 | locus YCL011C, strain gbp2, active compounds read low 0.996 | locus YCL016C, strain dcc1, active compounds read low 0.985 | locus YCL029C, strain bik1, active compounds read low 0.977 | locus YCL061C, strain MRC1, active compounds read low 1 | locus YCL069W, strain vba3, active compounds read low 0.992 | locus YCR088W, strain abp1, active compounds read low 0.998 | locus YDL005C, strain med2, active compounds read low 1 | locus YDL035C, strain GPR1, active compounds read low 0.951 | locus YDL040C, strain nat1, active compounds read low 1 | locus YDL074C, strain BRE1, active compounds read low 0.974 | locus YDL101C, strain DUN1, active compounds read low 0.982 | locus YDL134C, strain PPH21, active compounds read low 0.965 | locus YDL185W, strain tfp1, active compounds read low 0.945 | locus YDL192W, strain arf1, active compounds read low 0.965 | locus YDR001C, strain nth1, active compounds read low 0.974 | locus YDR069C, strain doa4, active compounds read low 1.01 | locus YDR101C, strain arx1, active compounds read low 0.983 | locus YDR137W, strain rgp1, active compounds read low 0.966 | locus YDR150W, strain NUM1, active compounds read low 0.983 | locus YDR159W, strain sac3, active compounds read low 0.986 | locus YDR162C, strain NBP2, active compounds read low 0.94 | locus YDR195W, strain ref2 1 | locus YDR297W, strain sur2, active compounds read low 0.991 | locus YDR318W, strain mcm21, active compounds read low 0.979 | locus YDR334W, strain swr1, active compounds read low 0.979 | locus YDR335W, strain msn5, active compounds read low 0.989 | locus YDR363W, strain ESC2, active compounds read low 0.976 | locus YDR388W, active compounds read low 0.979 | locus YDR392W, strain spt3, active compounds read low 0.952 | locus YDR502C, strain sam2, active compounds read low 0.984 | locus YEL003W, strain gim4, active compounds read low 0.986 | locus YEL037C, strain rad23, active compounds read low 0.993 | locus YEL061C, strain CIN8 (second series), active compounds read low 0.975 | locus YEL061C, strain CIN8, active compounds read low 0.982 | locus YER002W, strain NOP16, active compounds read low 0.995 | locus YER015W, strain faa2, active compounds read low 1.01 | locus YER016W, strain bim1, active compounds read low 0.986 | locus YER110C, active compounds read low 0.964 | locus YER111C, strain swi4, active compounds read low 0.973 | locus YER155C, strain BEM2 (second series), active compounds read low 1.04 | locus YER155C, strain BEM2, active compounds read low 0.99 | locus YER167W, strain BCK2, active compounds read low 0.989 | locus YFR010W, strain ubp6, active compounds read low 0.985 | locus YGL078C, strain dbp3, active compounds read low 0.981 | locus YGL086W, strain mad1, active compounds read low 0.98 | locus YGL167C, strain pmr1, active compounds read low 0.991 | locus YGL173C, strain kem1, active compounds read low 0.993 | locus YGL227W, strain vid30, active compounds read low 0.987 | locus YGL240W, strain doc1, active compounds read low 1.02 | locus YGL248W, strain PDE1, active compounds read low 0.991 | locus YGL253W, strain hxk2, active compounds read low 0.978 | locus YGR078C, strain PAC10, active compounds read low 0.988 | locus YGR135W, strain pre9, active compounds read low 1 | locus YGR229C, strain SMI1, active compounds read low 0.971 | locus YGR252W, strain gcn5, active compounds read low 0.989 | locus YHR013C, strain ard1, active compounds read low 0.967 | locus YHR027C, strain rpn1, active compounds read low 1.01 | locus YHR030C, strain SLT2, active compounds read low 0.992 and 0.979 | locus YHR079C, strain IRE1 (second series), active compounds read low 0.989 | locus YHR079C, strain IRE1, active compounds read low 0.974 | locus YHR094C, strain hxt1, active compounds read low 0.969 | locus YHR129C, strain ARP1, active compounds read low 0.988 | locus YHR142W, strain chs7, active compounds read low 0.982 | locus YHR200W, strain rpn10, active compounds read low 0.967 | locus YIL066C, strain RNR3, active compounds read low 0.975 | locus YIL073C, strain SPO22, active compounds read low 0.981 | locus YIL125W, strain kgd1, active compounds read low 0.969 | locus YIR030C, strain dcg1, active compounds read low 0.978 | locus YJL092W, strain hpr5, active compounds read low 0.988 | locus YJL095W, strain BCK1 (second series), active compounds read low 0.998 | locus YJL095W, strain BCK1, active compounds read low 1.02 and 0.977 | locus YJL115W, strain asf1, active compounds read low 0.962 | locus YJL129C, strain trk1, active compounds read low 0.983 | locus YJL134W, strain LCB3, active compounds read low 0.976 | locus YJL154C, strain vps35, active compounds read low 0.992 | locus YJL164C, strain tpk1, active compounds read low 0.966 | locus YJL166W, strain qcr8, active compounds read low 1.01 | locus YJL168C, strain set2, active compounds read low 0.981 | locus YJL187C, strain SWE1 (second series), active compounds read low 0.987 | locus YJR043C, strain POL32, active compounds read low 0.965 | locus YJR066W, strain TOR1, active compounds read low 0.965 | locus YJR075W, strain HOC1, active compounds read low 0.997 | locus YKL009W, strain mrt4, active compounds read low 1.03 | locus YKL068W, active compounds read low 0.971 | locus YKL085W, strain MDH1 (second series), active compounds read low 0.982 | locus YKL085W, strain MDH1, active compounds read low 0.982 | locus YKL160W, strain elf1, active compounds read low 1 | locus YKR001C, strain vps1, active compounds read low 0.97 | locus YKR026C, strain gcn3, active compounds read low 0.989 | locus YKR091W, strain srl3, active compounds read low 0.97 | locus YLL001W, strain dnm1, active compounds read low 1.02 | locus YLL026W, active compounds read low 1 | locus YLL041C, strain sdh2, active compounds read low 1.01 | locus YLR027C, strain aat2, active compounds read low 0.993 | locus YLR039C, strain RIC1, active compounds read low 0.974 | locus YLR058C, strain SHM2, active compounds read low 0.978 | locus YLR102C, strain apc9, active compounds read low 0.982 | locus YLR113W, strain HOG1, active compounds read low 0.978 | locus YLR221C, strain rsa3, active compounds read low 1.01 | locus YLR258W, strain gsy2, active compounds read low 0.986 | locus YLR262C, strain YPT6 (second series), active compounds read low 0.991 | locus YLR262C, strain YPT6, active compounds read low 0.911 | locus YLR268W, strain sec22, active compounds read low 0.969 | locus YLR320W, strain mms22, active compounds read low 0.985 | locus YLR330W, strain CHS5, active compounds read low 0.985 | locus YLR342W, strain FKS1 (second series), active compounds read low 0.995 | locus YLR342W, strain FKS1, active compounds read low 1.02 | locus YLR357W, strain rsc2, active compounds read low 0.949 | locus YLR370C, strain arc18, active compounds read low 1.01 | locus YLR371W, strain rom2, active compounds read low 0.959 | locus YLR384C, strain iki3, active compounds read low 1 | locus YLR418C, strain cdc73, active compounds read low 1.01 | locus YML016C, strain PPZ1, active compounds read low 0.986 | locus YML032C, strain rad52, active compounds read low 0.97 | locus YML120C, strain ndi1, active compounds read low 1 | locus YML124C, strain tub3, active compounds read low 0.986 | locus YMR058W, strain fet3, active compounds read low 0.973 | locus YMR078C, strain ctf18, active compounds read low 0.964 | locus YMR125W, strain sto1, active compounds read low 0.975 | locus YMR129W, active compounds read low 0.985 | locus YMR205C, strain PFK2, active compounds read low 1 | locus YMR223W, strain ubp8, active compounds read low 1 | locus YMR231W, strain pep5, active compounds read low 0.999 | locus YMR263W, strain SAP30, active compounds read low 0.99 | locus YMR307W, strain GAS1, active compounds read low 0.942 | locus YNL067W, strain RPL9B, active compounds read low 0.992 | locus YNL071W, strain lat1, active compounds read low 1 | locus YNL128W, strain TEP1, active compounds read low 0.97 | locus YNL153C, strain GIM3, active compounds read low 0.995 | locus YNL175C, strain NOP13, active compounds read low 0.988 | locus YNL183C, strain NPR1, active compounds read low 0.925 | locus YNL197C, strain WHI3, active compounds read low 0.95 | locus YNL209W, strain ssb2, active compounds read low 0.983 | locus YNL224C, strain SQS1, active compounds read low 0.996 | locus YNL233W, strain BNI4, active compounds read low 1 | locus YNL248C, strain rpa49, active compounds read low 0.921 | locus YNL250W, strain rad50, active compounds read low 0.961 | locus YNL271C, strain bni1, active compounds read low 0.979 | locus YNL298W, strain CLA4, active compounds read low 0.972 | locus YNL307C, strain MCK1, active compounds read low 0.979 | locus YNL322C, strain KRE1 (second series), active compounds read low 1.01 | locus YNL322C, strain KRE1, active compounds read low 0.995 | locus YNR049C, strain mso1, active compounds read low 0.986 | locus YNR052C, strain pop2, active compounds read low 0.974 | locus YOL012C, strain htz1 1.03 | locus YOL147C, strain pex11, active compounds read low 0.991 | locus YOR001W, strain rrp6, active compounds read low 1.02 | locus YOR061W, strain CKA2, active compounds read low 0.962 | locus YOR069W, strain VPS5, active compounds read low 0.984 | locus YOR070C, strain gyp1, active compounds read low 0.992 | locus YOR080W, strain dia2, active compounds read low 1.01 | locus YOR083W, strain WHI5 (second series), active compounds read low 0.975 | locus YOR083W, strain WHI5, active compounds read low 1.03 | locus YOR106W, strain vam3, active compounds read low 1.02 | locus YOR136W, strain idh2, active compounds read low 0.973 | locus YOR144C, strain elg1, active compounds read low 0.984 | locus YOR184W, strain ser1, active compounds read low 0.965 | locus YOR231W, strain MKK1, active compounds read low 0.981 | locus YOR265W, strain rbl2, active compounds read low 1 | locus YOR270C, strain vph1, active compounds read low 0.968 | locus YOR290C, strain snf2, active compounds read low 0.982 | locus YOR316C, strain cot1, active compounds read low 0.948 | locus YPL051W, strain arl3, active compounds read low 1.02 | locus YPL055C, strain LGE1, active compounds read low 0.988 | locus YPL078C, strain atp4, active compounds read low 1.01 | locus YPL106C, strain sse1, active compounds read low 0.984 | locus YPL240C, strain hsp82, active compounds read low 1 | locus YPL241C, strain CIN2, active compounds read low 0.999 | locus YPL256C, strain CLN2, active compounds read low 0.965 | locus YPR119W, strain clb2, active compounds read low 0.977 | locus YPR141C, strain kar3, active compounds read low 0.956 | locus YPR163C, strain tif3, active compounds read low 0.975 | locus YPR167C, strain met16, active compounds read low 0.985 | strain wtn01, active compounds read low 0.996

Source: PubChem BioAssay AID1159580 (chemical genetic matrix, 2015)
